Source: PubChem BioAssay (National Center for Advancing Translational Sciences (NCATS))
Most compounds without a hit are left out; they make up all but 5.9% or so of the library.
GLP1R cytotox: qHTS of GLP-1 Receptor Inverse Agonists: Cytotox Screen. hit rate 0.13% among 410,000. HEK293 cAMP-luciferase reporter cells, luminescence, 24 h. Potency, µM (doses to about 38.3 µM), inactives show at the highest dose activity change, negative = inhibition, usual class: inhibitors;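 further: loss of luciferase light is scored as toxicity; on the % scale 0 is the no-effect control and ±100 the full control effect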
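To flag toxic compounds, the library was rerun on cells for 24 hr at 37 deg C and 5% CO2. Viability-linked luminescence was captured 12 min after adding luciferase detection reagent.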
GLP1R inv ag: qHTS of GLP-1 Receptor Inverse Agonists (Inhibition Mode). Glucagon-like peptide 1 receptor (Homo sapiens), P43220. HEK293 GLP-1R CRE-luciferase, luminescence, 24 h; GLP-1R form is constitutively active. Potency, µM (titrated, usually from 38.3 µM), inactives show at the top dose activity change, negative = inhibition, most hits filed as inhibitors. hit rate 1.6% among 410,000; further: on the % scale 0 is the no-effect control and ±100 the full control effect; nearly all actives have a fitted effect of over 55% in size
Target sequence (P43220 whole entry, looked up): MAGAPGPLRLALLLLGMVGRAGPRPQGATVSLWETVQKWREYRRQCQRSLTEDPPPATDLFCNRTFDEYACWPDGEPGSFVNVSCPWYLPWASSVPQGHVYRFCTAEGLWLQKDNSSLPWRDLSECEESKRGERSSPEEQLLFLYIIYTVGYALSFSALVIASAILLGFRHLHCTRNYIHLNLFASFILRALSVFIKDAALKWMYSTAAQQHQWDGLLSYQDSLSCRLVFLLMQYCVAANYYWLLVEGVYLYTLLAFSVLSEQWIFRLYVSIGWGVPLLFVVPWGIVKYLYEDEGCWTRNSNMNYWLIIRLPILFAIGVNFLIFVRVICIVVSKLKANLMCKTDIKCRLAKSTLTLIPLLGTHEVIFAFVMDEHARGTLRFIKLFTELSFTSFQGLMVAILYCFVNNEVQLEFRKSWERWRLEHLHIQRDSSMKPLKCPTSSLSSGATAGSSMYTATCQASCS
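Inverse agonists were sought by their lowering of basal cAMP reporter luciferase output in HEK293 cells stably carrying constitutively active human GLP-1R, after 24 h compound treatment.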
GLP1R ag: qHTS of GLP-1 Receptor Agonists | AID 624172, 2012 | hit rate 0.007% among 380,000 | Potency, µM (top dose mostly 45.6 µM), for inactives: top-dose activation, most hits filed as activators | Glucagon-like peptide 1 receptor (Homo sapiens), P43220 | HEK293 GLP-1R CRE-luciferase, luminescence, 4-6 h; cells express a hypersensitive GLP-1R form; further: % of control where 0% means no effect
RORgamma inh: qHTS for inhibitors of ROR gamma transcriptional activity; Potency, µM (highest dose often 53.6 µM), for the others: top-dose activity change, negative = inhibition, usual class: inhibitors; Drosophila S2 Gal4-RORgamma UAS-luciferase reporter, 20 h; hit rate 5.4% among 310,000; Nuclear receptor ROR-gamma (Mus musculus), P51450; further: on the % scale 0 is the no-effect control and ±100 the full control effect; nearly all actives have a fitted effect of over 60% in size
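Drosophila Schneider cells stably carrying a metallothionein-driven Gal4 DBD–ROR gamma fusion and a UAS-Photinus luciferase reporter were exposed to compound for 1 hr, then induced with copper sulfate (700 uM final) for 20 hr at ambient temperature before luminescence reading.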
Gal4-VP16 FLuc: VP16 counterscreen qHTS for inhibitors of ROR gamma transcriptional activity | Drosophila S2 Gal4-VP16 UAS-luciferase, luminescence, 20 h | Potency, µM (series often up to 53.6 µM), inactives show at the top dose activity, negative = inhibition, hits mostly inhibitors | hit rate 3.5% among 310,000;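 further: Gal4-VP16 expression switched on by copper sulfate through the metallothionein promoter; on the % scale 0 is the no-effect control and ±100 the full control effect; nearly all actives have a fitted effect of over 50% in size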
Numbers without * were called inactive; ? = inconclusive; · = no result given; [ ] = remark or other dose. The call rests on the fitted dose curve; in most records, active means well fitted curve in the direction sought with a large enough effect; inconclusive means small, poorly fitted or top-dose-only effect, or another doubt; inactive means no such curve, though single readings can be large; an effect the other way counts as inactive or inconclusive. Potency means the concentration at half of the fitted maximal effect.

SMILES	GLP1R cytotox	GLP1R inv ag	GLP1R ag	RORgamma inh	Gal4-VP16 FLuc
Cc1ccc(NC(=O)NC2CCCc3ccccc32)cc1 (stereo unspecified)	-6%	?	4%	0%	-13%
CCNC(=S)N(Cc1cccs1)Cc1cc2cc(OCC)ccc2[nH]c1=O	-5%	-16%	5%	?	-6%
C=CCc1ccc(OCCn2cccc2C=O)c(OC)c1	2%	0%	10%	0.63µM*	0.56µM*
O=C(Cn1cnc2c(oc3ccccc32)c1=O)Nc1ccccc1C(F)(F)F	-1%	8%	·	·	·
COc1ccc(OC)c(-n2c(=O)c3ccccc3c3ccccc3c2=O)c1	-10%	0%	-14%	-43%	-9%
COc1ccc(O[C@H]2C=C[C@@H](c3ccccc3)O[C@H]2COC(=O)CC/C(C)=N\O[C@@H](C)c2cn([C@H]3COC[C@H]3O)nn2)cc1	·	·	·	1%[10 µM]	5%[10 µM]
O=C(Nc1cccc(Cl)c1)Nc1csc([N+](=O)[O-])c1	?	6.3µM*	-2%	-13%	?
O=C(Cc1ccc(Br)cc1)Nc1ccccc1Sc1ccccc1	-1%	10µM*	-1%	?	-3%
CCOC(=O)OCC1OC(c2ccccc2)C=CC1Oc1cccc(N(C)C)c1 (stereo unspecified)	·	·	·	17%[10 µM]	7%[10 µM]
COc1ccc(NC(=O)Cn2c(-c3ccccc3)cn(-c3ccc(C)cc3)c2=O)cc1	-16%	10µM*	-11%	22%	0%
CCCCc1ccc(NC(=S)NCCN2CCOCC2)cc1	?	?	-5%	10µM*	?
CSc1cccc(NC(=S)NC(=O)c2cccnc2)c1	?	-25%	3%	10µM*	11µM*
O=c1c(-n2cncn2)c[nH]n1-c1cccc(Cl)n1	-14%	1%	3%	-1%	8%
CC(C)(C)OC(=O)N(CCc1ccccc1)Cc1ccc(OCc2cccc(NC(=O)C3CC3)c2)cc1	9%	7.9µM*	-3%	·	·
COc1ccc(-c2ccoc2)cc1C1C2C=CCC(C)C2C(=O)N1Cc1ccccc1 (stereo unspecified)	·	·	·	-40%	?
CCOC(=O)c1nnsc1Nc1ccc(C)c(C)c1	-11%	-12%	16%	0.71µM*	-19%[10 µM]
Cc1ccccc1C1C(C#N)=C2N=C(N)c3c(sc4c3CCCCC4)N2C2=C1C(=O)CCC2 (stereo unspecified)	?	?	2%	14µM*	?
CC1=NN(C(=O)COc2ccc(C)c(C)c2)C(O)(c2ccccc2)C1 (stereo unspecified)	-3%	?	10%	10µM*	11µM*
Cc1ccc(NC(=O)CN2C(=O)N/C(=C/c3ccc(C)o3)C2=O)cc1	46%	0%	4%	32%	?
O=C(c1ccc(CS(=O)Cc2ccc(Cl)cc2)o1)N1CCN(c2cccc(Cl)c2)CC1 (stereo unspecified)	-9%	?	4%	39%	-12%
CCOc1nc(NC(=O)NS(=O)(=O)Oc2ccccc2)nc(-c2ccccc2)n1	-8%	63%	4%	·	·
C/C(=C1/C(=O)N(c2ccc([N+](=O)[O-])cc2)N=C1c1ccccc1)N(C)C	·	·	·	?	14µM*
CCOC(=O)c1cccc(NC(=O)Cc2ccc(NC(=O)N3CCCCc4ccccc43)cc2)c1	-9%	?	·	·	·
CCc1cc(-c2n[nH]c(C)c2-c2nc3ccccc3n2C)c(O)cc1O	-22%	?	11%	-3%	2%
CCn1c(-c2cc(Br)cc(OC)c2O)nc2cc(S(=O)(=O)N(C)C)ccc21	-5%	0%	-5%	3.5µM*	7.9µM*
SMILES	GLP1R cytotox	GLP1R inv ag	GLP1R ag	RORgamma inh	Gal4-VP16 FLuc
CN(C)c1ccc(CNC(=O)C2(C)C=CCN2C(=O)c2ccccc2)cc1 (stereo unspecified)	·	·	·	1%	-9%
COCCn1c(COC)nc2ccccc21	1%	5%	1%	-11%	0%
Cc1ccc(-c2ccc(C3C(C#N)=C(N)Oc4n[nH]c(C)c43)o2)cc1 (stereo unspecified)	-17%	0%	5%	30%	11µM*
CCCCN(C)CCCNC(=O)CN1C(=O)COc2ccc(S(=O)(=O)N3CCC(C)CC3)cc21	-13%	-22%	18%	·	·
C/C(=N/Oc1nc(C)cc(C)n1)c1ccc(Cl)cc1Cl	-15%	?	-1%	10µM*	?
N#CC(C#N)=C1C=CC=CN1/C(=C\c1ccco1)C(=O)c1ccc(-c2ccccc2)cc1	21%	?	-26%	4µM*	3.2µM*
CCOc1ccc(S(=O)(=O)Nc2cc(SCC(=O)O)c(O)c3ccccc23)cc1	-6%	-23%	-3%	10µM*	?
Cc1ccc(CNC(=O)Cn2nc(N3CCN(c4ccccc4)CC3)ccc2=O)cc1	13%	1%	·	·	·
O=Cc1ccc(N2N=C(c3ccccc3)CC2c2ccccc2)cc1 (stereo unspecified)	335%	?	11%	-16%	8%
Cc1ccc2nc(Cl)c(/C=N/NC(=O)c3ccccc3O)cc2c1	-20%	20%	-1%	?	?
Cc1ccc(NC(=O)Cn2c(=O)oc3cc(S(=O)(=O)N4CCC(C)CC4)ccc32)cc1C	?	?	-2%	3%	20µM*
Cc1n[nH]c(=S)n1Cc1ccccc1	2%	23%	-2%	-40%	9%
[O-]/C(=C(\C(=S)Nc1cccc2ccccc12)[n+]1ccccc1)c1ccc2c(c1)OCCO2	-4%	-16%	-3%	13µM*	?
O=C(/C=C/c1ccco1)NC(=S)Nc1ccccc1N1CCOCC1	-2%	?	-2%	2.8µM*	8.9µM*
COc1ccc(/C=N/Nc2nc(Nc3ccccc3)nc(N3CCCC3)n2)cc1	4%[7.66 µM]	13%[7.66 µM]	7%	2.8µM*	-6%
COc1ccccc1-c1cc(C(=O)Nc2cccnc2Cl)no1	-7%	7%	2%	1%	-2%
CC(c1ccccc1)N1CCC(CNC(=S)Nc2cccc(Cl)c2)C1 (stereo unspecified)	?	3.2µM*	4%	10µM*	?
Cc1cc2c(cc1C)CSC(c1c(O)ccc3ccccc13)SC2	?	13µM*	1%	?	?
O=C(NCCCCc1ccccc1)c1cccc(NC(=O)c2ccccc2)c1	-17%	10µM*	0%	·	·
C[C@H](CCCC(C)(C)O)[C@H]1CC[C@H]2[C@@H]3CC=C4C[C@@H](O)CC[C@]4(C)[C@H]3CC[C@]12C	·	·	-3%	·	·
COC(=O)CN1C(c2ccccc2)=Nc2ccc(Cl)cc2C1c1ccccc1 (stereo unspecified)	-1%	?	1%	13µM*	-12%
CN=C(Nc1ccc(C)c(C)c1)SC1CC(=O)N(c2ccc(OC)cc2)C1=O (stereo unspecified)	5%	?	9%	12%	-14%
O=C(COc1ccccc1Cl)c1ccc2c(c1)CCCC2	14%	0%	13%	14µM*	?
CCN(C1CCCCC1)S(=O)(=O)c1ccc(S(=O)(=O)NCc2ccncc2)cc1	-7%	-8%	-1%	-1%	18µM*
